Bioassay records: PubChem BioAssay, National Center for Advancing Translational Sciences (NCATS)
KinaseGlo FLuc: blocks Kinase-Glo luciferase, a counter-screen artifact; Q27757; Kinase-Glo luciferase, ATP luminescence, 8 min; Potency, µM (series often up to 38.3 µM), for inactives: at the top dose activity change, negative = inhibition, usual class: inhibitors; hit rate 0.28% among 200,000; also: nearly all actives have a fitted effect of over 60% in size
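Recombinant Kinase-Glo luciferase, 10 uM ATP (linear range), luciferin; imidazole pH 7.2 / KCl / MgCl2 / Tween / BSA buffer; 8 min RT; luminescence.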
RORgamma inh: ROR gamma (mouse) transcription inhibition; Potency, µM (top dose mostly 53.6 µM), for inactives: at the top dose activity change, negative = inhibition, usual class: inhibitors; P51450; Drosophila S2 Gal4-RORgamma UAS-luciferase reporter, 20 h; AID 2551; hit rate 5.4% among 310,000; also: nearly all actives have a fitted effect of over 60% in size
Target sequence (P51450 whole entry, looked up, the tested form may be a part): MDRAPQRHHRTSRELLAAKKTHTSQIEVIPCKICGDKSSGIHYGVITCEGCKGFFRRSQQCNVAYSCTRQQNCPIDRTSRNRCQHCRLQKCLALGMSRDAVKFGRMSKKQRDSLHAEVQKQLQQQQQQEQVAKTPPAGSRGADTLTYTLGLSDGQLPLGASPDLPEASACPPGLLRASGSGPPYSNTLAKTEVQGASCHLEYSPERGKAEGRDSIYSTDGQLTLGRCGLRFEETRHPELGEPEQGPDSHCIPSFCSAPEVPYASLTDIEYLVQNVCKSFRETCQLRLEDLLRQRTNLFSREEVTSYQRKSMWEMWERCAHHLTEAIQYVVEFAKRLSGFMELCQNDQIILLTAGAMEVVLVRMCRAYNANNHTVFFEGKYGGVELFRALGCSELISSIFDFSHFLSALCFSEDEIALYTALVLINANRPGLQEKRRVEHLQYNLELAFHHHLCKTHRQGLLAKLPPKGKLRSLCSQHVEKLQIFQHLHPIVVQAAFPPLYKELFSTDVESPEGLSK
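Stably transfected Drosophila Schneider cells are the test system, with ROR gamma fused to Gal4 and luciferase under UAS control; luminescence is read after 20 hr of 700 uM copper sulfate induction at ambient temperature.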
VP16 counter: counter-screen for ROR gamma inhibitors: Gal4-VP16 reporter. Drosophila S2 Gal4-VP16 UAS-luciferase, luminescence, 20 h. Potency, µM (titrated, usually from 53.6 µM), for inactives: top-dose activity, negative = inhibition, actives largely listed as inhibitors. hit rate 3.5% among 310,000. AID 2546;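 also: Gal4-VP16 expression switched on by copper sulfate through the metallothionein promoter; nearly all actives have a fitted effect of over 50% in size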
* hit, by the source's call; ? = inconclusive; nt = not tested or not shown; [ ] = another dose, or the depositor's remark. Hits are enriched below; roughly 6.2% of the tested compounds scored in any of these assays. Calls follow the shape of the dose curve; as a rule, active = well fitted curve in the direction sought with a large enough effect; inconclusive = small, poorly fitted or top-dose-only effect, or another doubt; inactive = no such curve, though single readings can be large; an effect the other way counts as inactive or inconclusive. % is scaled to controls: 0 for no effect and ±100 for the full control effect; potency is read from the fitted curve at half-maximal effect.

SMILES	KinaseGlo FLuc	RORgamma inh	VP16 counter
Cc1cccc(C(=O)n2c(=S)nc3ccccn32)c1	14.1µM*	2.51µM*	3.16µM*
COc1ccc(OC)c(NS(=O)(=O)c2ccc3c(c2)C(C)(C)C(=O)N3C)c1	nt	-20.7%	-5.5%
Cc1cccc(C)c1NC(=O)/C(=C/c1ccco1)c1ccccc1	-5.8%	?	12.6µM*
CCCCC(=O)Nc1ccc(NC(=S)NC(=O)CC)cc1OC	-0.7%	12.6µM*	-1.3%
NC(=S)N/N=C/c1cn(-c2ccccc2)nc1-c1cccnc1	nt	6.31µM*	8.91µM*
Cc1ccc(COc2ccsc2C(=O)NNC(N)=S)cc1	2.8%	-29.5%	-21.7%
CC(C)(C)C1=CC(=O)C(N2CCOCC2)=CC1=O	-8.5%	10µM*	?
COCCn1c(N)c(N(Cc2ccccc2)C(=O)C2=COCCO2)c(=O)[nH]c1=O	nt	3.9%	-10.0%
O=C(Cc1ccc([N+](=O)[O-])cc1)NC1CCCCCC1	nt	12.1%	0.2%
C=C(C)Cn1cnc2c(oc3nc4c(cc32)CCCC4)c1=O	nt	-23.7%	0.5%
CCc1ccc(CN(Cc2cccnc2)C(=O)/C=C/c2ccc(OC)cc2)cc1	nt	23.8%	5.7%
O=C(O)CCCNC(=O)c1ccc(NC(=O)Cc2ccc(Cl)cc2)cc1	6.1%	0.1%	-5.4%
CCOC(=O)Cc1c(C)nc2c(C#N)c[nH]n2c1=O	4.2%	4.3%	-10.9%
CCN(CC)C(=O)CSc1nnc(-c2ccccn2)n1-c1ccc(C)c(C)c1	2.0%	-0.9%	-6.2%
Cn1c(CSCc2ccc(Cl)cc2)n[nH]c1=S	-0.3%	2.82µM*	12.6µM*
Cc1cc(C)c(/C([O-])=C(/C(=S)Nc2ccc(SC(F)F)cc2)[n+]2ccccc2)cc1C	1.1%	11.2µM*	-10.9%
N#Cc1cccc(-c2nc3cnc(N4CCOCC4)nc3n(Cc3ccc(F)cc3)c2=O)c1	nt	-10.9%	0.2%
CC(=O)Oc1cc(O)c2c(c1)OC(c1ccc(OC(C)=O)c(OC(C)=O)c1)C(OC(C)=O)C2=O (stereo unspecified)	nt	-9.1%	1.6%
CC(=C1C(=O)c2ccccc2C1=O)N1CCC(C(N)=O)(N2CCCCC2)CC1	2.8%	0.9%	11.5%
Cc1c(Cl)cccc1NC(=S)NNS(=O)(=O)c1ccc([N+](=O)[O-])cc1	nt	4.47µM*	7.08µM*
O=C(N/N=C/c1ccncc1)c1cccs1	nt	-2.0%	?
CCOC(=O)Cc1c(C)nc2c(-c3cccc(Br)c3)c[nH]n2c1=O	-2.1%	4.47µM*	14.1µM*
O=C(NNC(=S)NC1CCCCC1)c1ccccc1Br	nt	1.12µM*	?
COc1cccc(/C=N/NC(=O)c2c(C)nc3ccc(Cl)cn23)c1O	nt	3.16µM*	3.98µM*
C=CCCCCCCCCCBr	nt	3.3%	1.3%
SMILES	KinaseGlo FLuc	RORgamma inh	VP16 counter
CNC(=S)NNC(=O)CNc1ccc(C)c(Cl)c1	10.3%	5.62µM*	12.6µM*
CC1=NN(c2ccccc2)C(=O)/C1=C\c1ccc(Oc2ccc([N+](=O)[O-])cc2[N+](=O)[O-])cc1	5.0%	-38.5%	?
COc1cc(/C=N/NC(=O)c2cccc(N3CCCC3=O)c2)ccc1O	nt	-39.0%	-27.7%
C/C(CS(=O)(=O)c1ccccc1)=N\O	-0.9%	8.0%	-4.5%[10 µM]
Cc1c(-n2c(SC(C)C(=O)NC(N)=O)nc3ccccc3c2=O)c(=O)n(-c2ccccc2)n1C (stereo unspecified)	-1.6%	-9.3%	1.6%
CCOc1ccc(/C=N/NC(=S)NC2CC3C=CC2C3)cc1 (stereo unspecified)	nt	1µM*	3.16µM*
Cc1cnn(CCC(=O)NNC(=S)Nc2ccccc2)c1	-0.3%	0.1µM*	1.12µM*
CCOC(=O)c1ccc(N2C(=O)C(CC(=O)NC)N(CCc3ccc(OC)c(OC)c3)C2=S)cc1 (stereo unspecified)	0.8%	?	?
Cc1ccc(/C=N/n2c(C3CCCCC3)n[nH]c2=S)o1	0.5%	11.2µM*	?
CCC1(C)Cc2c(sc(NC(=S)NC(=O)c3ccccc3)c2C#N)CO1 (stereo unspecified)	2.7%	?	?
CC(=O)c1cccc(NC(=O)c2cc(S(=O)(=O)N3CCOCC3)cs2)c1	nt	-19.8%	-8.1%
O=c1ccn(C2OC(COP(=O)(O)OC3C(CO)OC(n4ccc(=O)[nH]c4=O)C3O)C(O)C2O)c(=O)[nH]1 (stereo unspecified)	nt	6.1%	-0.2%
COCCNC(=O)CN(C(=O)Cn1nnc2ccccc21)c1cc(C)cc(C)c1	0.2%	-8.8%	4.9%
O=C(CN1CCN(c2cccc(Cl)c2)CC1)NC1CCCc2ccccc21 (stereo unspecified)	nt	30.4%	-4.5%
COc1ccc(N2C(=O)CC(Sc3ncn[nH]3)C2=O)c(OC)c1 (stereo unspecified)	nt	3.16µM*	22.4µM*
COc1ccc(-c2ccc(SCC(=O)NCc3ccco3)nn2)cc1	-5.0%	-12.0%[10 µM]	-1.5%
COc1cccc(Oc2cn[nH]c2-c2ccc(OCC(=O)NN)cc2O)c1	nt	-23.6%	-5.7%
O=c1c(-c2ccccc2)nc2cnc(Nc3ccccc3)nc2n1Cc1cccs1	nt	-3.2%	-3.5%
CCOc1ccccc1-c1nnc2n1N=C(c1cc(OC)cc(OC)c1)CS2	nt	?	16.1%
COc1ccc(-c2noc(CN(C)CCC3CCCCO3)n2)cc1 (stereo unspecified)	-2.3%	10.0%	-1.4%
S=C1NCN(CCc2ccccc2)CN1Cc1ccccc1	nt	5.4%	3.0%
Cc1cc(C)c2ccc(N)nc2c1O	-2.2%	6.4%[0.365 µM]	nt
CCCCS(=O)(=O)N1CCC(C(=O)NCC2CCCO2)CC1 (stereo unspecified)	nt	-23.6%	-12.8%
COc1ccccc1NC(=O)CCC(=O)OCc1cccc([N+](=O)[O-])c1	-0.5%	1.7%	-3.2%
C=C(C)COc1ccc(-c2nc(N)ncc2-c2ccc(Br)cc2)c(O)c1	nt	10.0%	-7.1%
SMILES	KinaseGlo FLuc	RORgamma inh	VP16 counter
O=C(CSc1ncccn1)Nc1cc(Cl)ccc1[N+](=O)[O-]	0.8%	-12.3%	-17.5%
CCCCNC(=O)CSc1nc2ccc(N3CCOCC3)cc2c(=O)n1CCc1ccccc1	-0.4%	7.94µM*	7.94µM*
CCC1C(=O)N(c2nc(C)cc(C)n2)N=C1C (stereo unspecified)	-9.6%	?	-8.9%
Cc1sc2ncnc(NCc3cccs3)c2c1C	-3.1%	-13.1%	10µM*
O=C(Nc1ccccc1)C1=C(c2ccccc2)S(=O)(=O)CCS1(=O)=O	7.2%	0.891µM*	2.24µM*
CCOc1cc(C(=S)N2CCOCC2)ccc1OC(=O)c1ccc(C)cc1	nt	30.8%	-7.0%
Cc1ccc(C(=O)N2CCN(c3ccc([N+](=O)[O-])cc3-n3cccc3)CC2)cc1	nt	31.9%	-11.7%
COc1ccc(N2CCN(c3ncnc4c3[nH]c3ccccc34)CC2)cc1	-3.7%	?	7.08µM*
O=C(NC(=S)N1CCCC1)c1ccc(Cl)cc1Cl	nt	0.891µM*	1.41µM*
O=C(Cc1ccccc1)N/N=C/C=C/c1ccccc1[N+](=O)[O-]	nt	15.5%	?
Cc1ccc(-c2c(C(=O)N/N=C/c3ccco3)nnn2-c2nonc2N)cc1	nt	6.31µM*	?
O=C(O)Cn1c(SCCOc2ccc(Cl)cc2)nc2ccccc21	nt	-27.0%	-13.9%
